Laboratory results published in PubChem BioAssay (NCATS).
Records with an inconclusive call do not appear. Entries that show only a call come without a potency. Active and inactive are the calls of the source. Calls follow the shape of the dose curve; as a rule, active = well fitted inhibition curve with a large enough effect; inconclusive = small, poorly fitted or top-dose-only effect, or effect the other way; inactive = flat fitted curve, though single readings scatter.

These compounds were tested against ATP-dependent 6-phosphofructokinase (Trypanosoma brucei brucei) (UniProt O15648) (assay: qHTS Assay to Find Inhibitors of T. brucei phosphofructokinase: hit validation (AID 492961)). Conditions: T. brucei PFK, ADP-Glo luminescence; series mostly up to 51.4 µM.
Sequence of ATP-dependent 6-phosphofructokinase (Trypanosoma brucei brucei) (O15648 whole entry, looked up): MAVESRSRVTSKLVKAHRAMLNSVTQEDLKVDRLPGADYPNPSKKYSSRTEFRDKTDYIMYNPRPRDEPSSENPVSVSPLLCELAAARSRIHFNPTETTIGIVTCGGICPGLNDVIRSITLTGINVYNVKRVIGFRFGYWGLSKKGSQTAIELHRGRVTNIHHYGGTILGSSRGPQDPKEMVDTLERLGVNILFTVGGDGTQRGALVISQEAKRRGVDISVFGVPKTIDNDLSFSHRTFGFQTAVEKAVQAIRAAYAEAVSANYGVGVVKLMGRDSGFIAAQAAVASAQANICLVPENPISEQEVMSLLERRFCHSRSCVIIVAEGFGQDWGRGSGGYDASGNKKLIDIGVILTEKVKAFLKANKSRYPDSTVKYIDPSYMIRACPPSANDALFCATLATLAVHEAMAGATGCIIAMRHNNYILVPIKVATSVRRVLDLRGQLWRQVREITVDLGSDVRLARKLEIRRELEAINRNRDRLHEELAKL
Summary of the method: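 In this biochemical qHTS validation, titrated compounds were tested against 1.25 nM PFK with 0.1 mM ATP and 0.5 mM F6P. Percent activity came from controls lacking or containing enzyme.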
Potency is read from the fitted curve at half-maximal effect.

SMILES | Potency
O=c1[nH]cc(N(CCCl)CCCl)c(=O)[nH]1 | inactive
C#CC(C)(O)CC (centres undefined) | inactive
CCCC(C)(COC(N)=O)COC(=O)NC1CC1 (centres undefined) | inactive
CNC(C)C(O)c1ccc(O)cc1 (centres undefined) | inactive
Clc1ccccc1Cl | inactive
COc1ccc2c3c1O[C@H]1C(=O)CC[C@H]4[C@@H](C2)N(C)CC[C@]314 | inactive
CC(=O)OO | inactive
[O]=[Cd] | inactive
OC(c1ccccc1)(c1ccccc1)C1CN2CCC1CC2 (centres undefined) | inactive
FC(F)OC(F)(F)C(F)Cl (centres undefined) | inactive
S=C(S)N1CCNCC1 | inactive
O=C(CCl)c1ccc(Oc2ccc(C(=O)CCl)cc2)cc1 | inactive
Oc1cccc[c]1[Hg][Cl] | 5.62 µM (active)
c1cc2c(c(NC3=NCCN3)c1)CCCC2 | inactive
C[CH2][Hg][S]c1ccccc1C(=O)O | 14.1 µM (active)
CCC1(c2ccccc2)C(=O)NC(=O)NC1=O | inactive
CCCC(C)C1(CC)C(=O)NC(=O)NC1=O (centres undefined) | inactive
c1csc(C2(N3CCCCC3)CCCCC2)c1 | inactive
CC(C)CCON=O | inactive
CCC(C)(S(=O)(=O)CC)S(=O)(=O)CC | inactive

SMILES | Potency
C/C(=C\c1csc(C)n1)[C@@H]1C[C@@H]2O[C@]2(C)CCC[C@H](C)[C@H](O)[C@@H](C)C(=O)C(C)(C)[C@@H](O)CC(=O)O1 | inactive
CCCCNCC(O)c1ccc(O)cc1 (centres undefined) | inactive
CCCCCCCCOC(=O)c1ccccc1C(=O)OCCCCCCCC | inactive
C[C@]12CCC(=O)C[C@@H]1CC[C@@H]1[C@@H]2CC[C@]2(C)[C@@H](O)CC[C@@H]12 | inactive
F/C(COc1ccc2c(c1)[nH]c1ccccc12)=C1/CN2CCC1CC2 | inactive
CCCCCCCCCC(=O)O[C@H]1CC[C@H]2[C@@H]3CCC4=CC(=O)CC[C@]4(C)[C@H]3CC[C@]12C | inactive
CCN(CC)C(=O)/C(Cl)=C(\C)OP(=O)(OC)OC | inactive
NCC(O)c1cccc(O)c1 (centres undefined) | inactive
CC(C)Nc1ccc(Nc2ccccc2)cc1 | inactive
CCC1(c2ccccc2)C(=O)NC(=O)N(C(=O)c2ccccc2)C1=O (centres undefined) | inactive
C=CCC1(C(C)CCC)C(=O)N=C(S)NC1=O (centres undefined) | inactive
COCC(C)N(C(=O)CCl)c1c(C)csc1C (centres undefined) | inactive
C[C@H]1CCC[C@H](O)CCCCCc2cc(O)cc(O)c2C(=O)O1 | inactive
N#CN | inactive
CCC1(CC)C(=O)NC(=O)N(C)C1=O | inactive
COC1=CC=C2[C@H]3Cc4ccc(OC)c5c4[C@@]2(CCN3C)[C@H]1O5 | inactive
O[C@H]1[C@H]2[C@H](O)CCCN2C[C@H]1O | inactive
CC(=O)O[C@H]1CC[C@H]2[C@@H]3CCC4=CC(=O)CCC4=C3C=C[C@]12C | inactive
Cn1sc(Cl)cc1=O | inactive
